In all, about 59,000 sequences were measured (the read-out: median about -0.00055, lowest 2% from about -2 on). Only a selection was taken, and the lowest values are over-represented in it overall.

This test is described as follows: Identification of proteins required for the processing of the EWS-FLI1 nascent transcript.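 Also: robust z of luciferase light less the median z of siRNAs with the same seed.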 Particulars: TC32 Ewing sarcoma NR0B1-luc vs CMV-luc (EWS-FLI1 target promoter against control promoter), 48 h; screened at 20 nM (by protocol). Here is the method: Ewing sarcoma (ES) cells depend on the EWS-FLI1 fusion transcription factor for cell survival. Using an assay of EWS-FLI1 activity and genome-wide siRNA screening we have identified proteins required for the processing of the EWS-FLI1 nascent transcript. Parallel genome-wide siRNA-mediated RNAi screens were conducted in Ewing sarcoma TC32 cell lines expressing a luciferase (luc) reporter protein driven by either the promoter of the EWS-FLI1 target gene NR0B1 (TC32-NR0B1-luc) or the CMV promoter (TC32-CMV-luc). Luciferase activity was assessed 48 hours post siRNA-transfection.
Twenty microl of serum-free media containing Lipofectamine RNAiMax (0.05 microl) was added to wells containing siRNA (0.8 pmol). Lipid and siRNA were allowed to complex for 45 min at ambient temperature before addition of 600 cells in RPMI-1640, 20% FBS to yield final transfection mixtures containing 20 nM siRNA in RPMI-1640, 10% FBS. Luciferase expression was measured using OneGlo (Promega, Madison, WI). The genome-wide screening campaign was conducted using Ambion's human genome library version 4.1 (Ambion, Austin TX). This library targets approximately 21000 human genes, three siRNAs per gene. Each siRNA is arrayed in an individual well of a 384-well plate. Parallel transfections were conducted in TC32-NR0B1-luc and TC32-CMV-luc cell lines and luciferase expression (OneGlo, Promega) was assayed 48 h later on a PerkinElmer Envision 2104 Multilabel plate reader (PerkinElmer, Waltham, MA). Qiagen's AllStars Negative control was incorporated on all screening plates for normalization (16 wells per plate). Qiagen, Germantown, MDsiGL4 was incorporated as a positive transfection control (16 wells per plate) on all plates. […] The raw luciferase data for the NR0B1- and CMV-luc screens were normalized and z-score-MAD transformed using standard methods (Chung et al., 2008). The miRNA-like seed sequence of every siRNA was determined and the median z-score for all siRNA sequences with the same seed sequence was calculated. This z-score was subtracted from the z-score associated with each siRNA with that seed sequence to generate a seed-adjusted z-score value (Z) that was used when the results for the three siRNAs corresponding to each gene were compared (Marine et al., 2012)
Consider AUCGUUCACGUCUUGAUCC against CPSF6, for which the seed-corrected z-score was -0.744.

As for UAUGGUGUUGAGCUCAGCG against SLC12A3, the seed-corrected z-score was 0.228.

UUGAAGUUCAUUAGUCUCC against AK5: the seed-corrected z-score stood at -0.322.

For the sequence UUGAGAUAGGCUGAGACCU against TMPRSS4, the seed-corrected z-score stood at -0.502.

UUGAGUCUUAGCAAUGUGA against KIAA0895L gave a seed-corrected z-score of -0.000345.

As for AAUACCUCAACAUUGAUCC against LILRA6, the seed-corrected z-score was 0.22.

As for AAUGAUCACACCUAAGCCC against USH2A, the seed-corrected z-score is -3.89.

For UCACCUUGAAGCUAUAACC against ERCC3, the seed-corrected z-score came out at 0.757.

On to UGUAUUUCCACGCGUGAGG against ZDHHC11, for which the seed-corrected z-score was -0.523.

For the sequence UGAAGGUUUGGAGCAAACU against RPL15P17, the seed-corrected z-score was 0.127.

For the sequence UUGUUAACCAAGACAACGC against SNAPIN, the seed-corrected z-score is 0.13.

As for AAAAGUAUCAGCAGAAGUC against GPR156, the seed-corrected z-score was -0.243.

In turn, UGUUUUGCCGUCGAGGUGC against LOC642620 returned a seed-corrected z-score of 0.782.

Consider UAUAGUUAAAUCCAUCAUC against CALU, for which the seed-corrected z-score was 0.272.

UUGUCUAGAAAAGUCCUGG against UMODL1: the seed-corrected z-score is -2.58.

Regarding UGCUCAAUCUGAUAGAUGG against TP63, the seed-corrected z-score is -0.257.

Turning to ACUGGAUUAACAUCAUCUG against SDHAF4, the seed-corrected z-score came out at -0.445.

For the sequence UGAUUAACCAGUACUGAUG against C5orf42, the seed-corrected z-score is 0.83.

As for AUACUACUUACAACCGGGC against SON, the seed-corrected z-score was found to be 1.15.

For the sequence UGUAGUCACACCAGAGAGG against FAM180B, the seed-corrected z-score is -2.49.

In the case of UUAACUGCAUCCCUAAUCC against AVEN, the seed-corrected z-score was -1.22.

UCAUCGUCUACUUCCAUUG against BPTF had a seed-corrected z-score of -1.63.

UAUCUUUCUCAGGAGUUUG against OR2T10 yielded a seed-corrected z-score of -0.23.

In the case of UUCUUCUUAGAUUUAUGCC against RPL3, the seed-corrected z-score is -2.09.

As to UGUUUGAUCUGUAAAAUGG against C15orf32, the seed-corrected z-score is -1.58.

AUACCUUUCAGGAUGAGGG against TMEM178A: the seed-corrected z-score is -0.305.

On to UACUACACUAUUCUUCAGG against TADA1, for which the seed-corrected z-score was -0.3.

In turn, AUCCGGAUCAUCGAGUCUG against ATP1B4 registered a seed-corrected z-score of -0.782.

UCUGCUUUCUGUACCCGAC against GATA3-AS1: the seed-corrected z-score is -2.32.

UCACGUUUAUUCUGAAUCC against NDC1 came in with a seed-corrected z-score of -1.1.

For UCCCUGAAUAGUGUGACAG against CCDC103, the seed-corrected z-score is 0.246.

On to UAACCUCCAUCCGAGGUGG against INHA, for which the seed-corrected z-score was determined as -0.1.

As to UAAGCAGUAGAGUUAGUUC against LINC01249, the seed-corrected z-score turned out to be 0.231.

As to UUCAUCAUCGAGGUCAUCC against DPF2, the seed-corrected z-score is -3.12.

In turn, UAGAUUUUAAACAUCCUUG against FAS came in with a seed-corrected z-score of 0.417.

On to UAAUGUACUUGAUCGCAGC against ASCL3, for which the seed-corrected z-score is -1.12.

As for UUAAUGGUGACCUUGACCU against C19orf47, the seed-corrected z-score is -0.413.

In turn, AAAGUUACGCACCCAAUUG against GBA displayed a seed-corrected z-score of 0.249.

AUCGAUUUUAAUGAACCGC against RPS4X: the seed-corrected z-score is 1.4.

Regarding UAGCAUGUAACGUGUGACC against CNTNAP1, the seed-corrected z-score is -0.734.

As for AGUCUGAAUACCAUCCUUC against GATA1, the seed-corrected z-score came to -0.386.

For UGUCCAUCCGUCAUGAUGC against ANKRD60, the seed-corrected z-score was 0.777.

UCUGGAAUAACGGUGCAGC against C15orf62 gave a seed-corrected z-score of -1.54.

Consider UAAGUUGCACUUUCCAUUC against ZNF266, for which the seed-corrected z-score is -3.46.

With UUCGUUCACGGCUAUGACC against CHL1, the seed-corrected z-score is 0.202.

Regarding UACAUCUCCAGGGUCAGCG against CALY, the seed-corrected z-score stood at -0.514.

AAACUUGCGAUCUCAUAUG against FBXW12 returned a seed-corrected z-score of -0.183.

In turn, UUGUUUUCACUUCCAAUGC against FCAMR displayed a seed-corrected z-score of -0.0643.

With AACCGUUCAUCCUUCGUGC against KLHL6, the seed-corrected z-score was found to be -0.163.

For UGUCUCUCAGGCAACAGGC against PROP1, the seed-corrected z-score is -0.922.

Regarding UUGGGAUUAACACUUGUGA against LINC00851, the seed-corrected z-score is -2.42.

For UGUUGACUCACUGUAGGCU against LOC729683, the seed-corrected z-score was 0.842.

On to UAGGCAAAAACAGUCCACC against B3GNT8, for which the seed-corrected z-score is -0.0844.

Regarding UUUACGACGCAUCUCAGCC against ARCN1, the seed-corrected z-score is -2.64.

Sequence UACGGUUCUUCCUGGUUGG against C1QA displayed a seed-corrected z-score of 1.29.

On to ACCUGUCAAAGAGCAAAGC against AMD1P3, for which the seed-corrected z-score was 0.646.

UAAUUGACCAGCUUACUAC against PRAMEF2 gave a seed-corrected z-score of 1.04.

The sequence UUCCUAAUACCACAAUUGC against NKIRAS1 displayed a seed-corrected z-score of -0.00171.

Regarding UUCGAUAGUCUGUUUCUGC against SLK, the seed-corrected z-score is -2.56.

In turn, UUUGGAGAACUCCCUGGGC against FLYWCH1 gave a seed-corrected z-score of -0.00776.

For the sequence AAACCUAAGAAUACAAGUU against SAR1A, the seed-corrected z-score was 0.849.

In the case of UAGUUGUCCUUCAUAAUUC against CCDC67, the seed-corrected z-score was -2.53.

Sequence AUCCUUGAAAGCCUCAUAC against XPR1 gave a seed-corrected z-score of 0.211.

For ACAUCUGUCAGGGUCAUCG against NOD1, the seed-corrected z-score is -0.0205.

For the sequence UGAUGUCUACAAUAUCACC against RPL21P20, the seed-corrected z-score was -2.36.

Take UCGUGAUUACGUUAAGUGC against CCNH: the seed-corrected z-score was 0.304.

The sequence AAGUCUUCAAGAUCUAUUC against FGL2 returned a seed-corrected z-score of 0.334.

(Values after PubChem BioAssay AID1159506 (National Center for Advancing Translational Sciences (NCATS), 2015).)
